Shown are actives, neighbours in structure and some others; about 2.9% of the full set was active somewhere.
MEKK2wt PB1 HTS – raises or lowers MEK5 binding to wildtype human MEKK2 PB1 domain | bead flow cytometry, Alexa488-MEK5 binding to MEKK2 WT; actives lie on both sides | AID 1531 | binding response (% of control), % at 10 µM | Q9Y2U5 | actives 1.1% (n = 290,000); in the data active = binding response below about 67% or above about 130%
MEKK2 mut-MEK5 – signal of MEK5 binding to mutant human MEKK2 PB1 domain. actives 0.35% (n = 290,000). percent response, % at 10 µM. bead flow cytometry, Alexa488-MEK5 binding to MEKK2 mutant; in the data active = percent response above about 24%, passing the limit was not always enough
MEKK3 PB1 HTS – raises or lowers MEK5 binding to the human MEKK3 PB1 domain; binding response (% of control), % at 10 µM; Q99759; bead-based flow cytometry, Alexa488-MEK5 binding to MEKK3; actives lie on both sides; 0 = blocked by unlabeled MEK5, 100 = vehicle; actives 1.4% (n = 290,000);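 active = binding response more than 3 SD above or below the average of its plate-row segment, actives on both sides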;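 also: Alexa488 bead fluorescence after subtracting the streptavidin-only scavenger bead signal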
Target sequence (Q99759 whole entry, looked up, the tested form may be a part): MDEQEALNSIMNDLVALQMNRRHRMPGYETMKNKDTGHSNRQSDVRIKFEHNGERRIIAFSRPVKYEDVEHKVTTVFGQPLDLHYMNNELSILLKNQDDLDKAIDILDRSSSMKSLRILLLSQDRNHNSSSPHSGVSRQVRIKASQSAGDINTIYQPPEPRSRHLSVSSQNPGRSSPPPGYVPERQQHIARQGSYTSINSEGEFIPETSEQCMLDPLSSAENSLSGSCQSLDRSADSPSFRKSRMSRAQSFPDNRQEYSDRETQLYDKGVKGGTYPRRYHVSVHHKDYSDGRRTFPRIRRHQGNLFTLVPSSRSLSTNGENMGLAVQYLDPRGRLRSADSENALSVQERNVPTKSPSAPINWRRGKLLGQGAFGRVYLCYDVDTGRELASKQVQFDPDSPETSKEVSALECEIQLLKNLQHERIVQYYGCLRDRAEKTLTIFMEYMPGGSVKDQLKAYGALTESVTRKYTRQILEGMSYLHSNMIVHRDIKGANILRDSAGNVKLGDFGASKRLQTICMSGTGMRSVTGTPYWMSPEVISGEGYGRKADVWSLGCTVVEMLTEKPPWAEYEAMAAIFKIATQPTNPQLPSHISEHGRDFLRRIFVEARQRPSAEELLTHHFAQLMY
CRFBP-R2 block – antagonists of CRF-binding protein/CRF-R2 receptor complex | actives 0.59% (n = 350,000) | inhibition, % at 11.8 µM | AID 588475 | HEK293 CRF-R2/CRF-BP, CRF-induced calcium fluorescence;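 active = inhibition of the ligand-induced calcium signal above about 50% at the single tested concentration, limit read from the data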
ABCB6 inh MLPCN – inhibitors of human ABC transporter ABCB6; fluorescence ratio to DMSO, % at 10 µM; Q9NP58; AID 602162; K562-ABCB6 porphyrin accumulation, flow cytometry, 1 h; active compounds read low; actives 0.19% (n = 360,000);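 active = fluorescence ratio to DMSO below 75%, the collection mean minus 3 SD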;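 also: signal is porphyrin accumulated inside mitochondria; 100% equals median channel fluorescence of DMSO control wells; lower ratio means ABCB6 inhibition with less porphyrin fluorescence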
CRFR2-BP ag – agonists of human CRF-binding protein/CRF-R2 receptor complex | HEK293 CRF-R2/CRF-BP, calcium dye fluorescence (FLIPR); percent of saturating CRF peptide response | activation, % at 13.2 µM | actives 0.46% (n = 350,000) | AID 588473;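 active = activation of at least 50%, plus an integration ratio under a set limit after plate pattern correction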;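 also: plate controls were neutral control wells without compound for no effect and CRF at EC100 for full effect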
MEKK2wt confirm – raises or lowers MEK5 binding to wildtype human MEKK2, retest | binding response (% of control), % at 10 µM | bead flow cytometry, Alexa488-MEK5 binding to MEKK2 WT; actives lie on both sides | shares compounds with MEKK3 PB1 HTS | actives 2.4% (n = 5,900) | AID 1892; in the data active = binding response below about 16% or above about 210%; inactive = in between
MEKK2mut-MEK5 – signal of MEK5 binding to mutant human MEKK2, retest | shares compounds with MEKK3 PB1 HTS | bead flow cytometry, Alexa488-MEK5 binding to MEKK2 mutant | percent response, % at 10 µM | actives 2% (n = 5,900) | AID 1893; in the data active = percent response mostly above about 71%, no sharp cut-off; inactive = mostly below about 38%;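 also: higher means compound restores mutant binding toward wildtype level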
MEKK3 confirm – MEKK3-MEK5 PB1 inhibition, single concentration confirmation; shares compounds with MEKK3 PB1 HTS; bead flow cytometry, Alexa488-MEK5 binding to MEKK3; active compounds read low; binding response (% of control), % at 10 µM; actives 1.8% (n = 5,900);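 active = binding response below 72% of control, or above a set upper limit, though filed actives all read lower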;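 also: 100% = DMSO only wells and 0% = binding blocked by excess unlabeled MEK5; lower values mean stronger disruption of MEK5 binding to MEKK3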
Starred values were filed as active, the others as inactive; · = not tested or not shown; [ ] = another dose, or the depositor's remark.

SMILES | MEKK2wt PB1 HTS | MEKK2 mut-MEK5 | MEKK3 PB1 HTS | CRFBP-R2 block | ABCB6 inh MLPCN | CRFR2-BP ag | MEKK2wt confirm | MEKK2mut-MEK5 | MEKK3 confirm
CCOC(=O)C1(C)NC(c2cc(OC)c(OC)c(OC)c2)C2C(=O)N(CC)C(=O)C21 (stereo not given) | 2.0*[inhibitor] | -14 | 2.0*[inhibitor] | 12 | 98 | 1 | 108 | 6 | 104
CCN1CCN(C(=O)CCc2nnc(CCc3ccc(OC)cc3)o2)[C@@H](C)C1=O | 101 | -4 | 96 | -2 | 102 | 1 | · | · | ·
c1ccc(Nc2nc(Nc3ccccc3)nc(N3CCNCC3)n2)cc1 | 154* | 12 | 111 | -1 | 98 | -1 | 136 | 20 | 106
Cc1ccc(C(=O)OCC(=O)NC2CCCC2)cc1 | 104 | 4 | 104 | -14 | 101 | 2 | · | · | ·
COc1ccc(Cl)cc1NC(=O)CNc1ccccc1CN(C)C1CCCCC1 | 154* | 36 | 106 | 8 | 102 | 0 | 156 | 34 | 114
CCOc1ccc(NC(=O)c2cc3cc4ccc(OC)cc4nc3o2)cc1 | 1.0*[inhibitor] | -14 | 2.0*[inhibitor] | 10 | 95 | 2 | 94 | -2 | 103
Cc1nnc(SCc2ccccc2)n(N)c1=O | 93 | -1 | 69*[inhibitor] | -16 | 99 | 0 | 100 | -2 | 103
COc1ccc2cc(CCNC(=O)c3ccc(S(=O)(=O)N4CCOCC4)cc3)c(=O)[nH]c2c1 | 100 | -2 | 96 | -19 | 99 | -1 | · | · | ·
O=C(COC(=O)c1cc(Br)ccc1O)NC12CC3CC(CC(C3)C1)C2 | · | · | · | -16 | 101 | 6 | · | · | ·
CC(C)c1ccc(/C=C(\NC(=O)c2ccccc2)C(=O)NCCN2CCOCC2)cc1 | 105 | 6 | 99 | · | 102 | · | · | · | ·
c1ccc(-c2sc3ccccc3c2-c2ccc(OCCN3CCCC3)cc2)cc1 | · | · | · | 0 | 97 | 5 | · | · | ·
CCCCNCC(O)(c1ccc(Cl)cc1)c1ccc(Cl)cc1 | 146* | 21 | 119 | -95 | 96 | 42 | 105 | -6 | 84
COc1ccc(NC(=O)/C(=C\c2ccc(F)cc2)NC(=O)c2ccco2)cc1 | 99 | -2 | 98 | 1 | 90 | -2 | · | · | ·
CCOC(=O)NC1(C(F)(F)F)NC(=O)N(C2CCCCC2)C1=O (stereo not given) | -4.0*[inhibitor] | -34 | 91 | -2 | 94 | -1 | 110 | 8 | 108
CCCC1Cc2c(sc(N)c2C#N)CO1 (stereo not given) | 93 | -3 | 96 | 6 | 104 | 0 | · | · | ·
COc1cc2cc(C(c3nnnn3C3CCCC3)N3CCCCC3)c(=O)[nH]c2cc1OC (stereo not given) | 98 | -7 | 99 | -3 | 99 | 0 | · | · | ·
CCN(CCn1cccn1)C(=O)CCc1nnc(CCc2ccccc2OC)o1 | 90 | -11 | 97 | 23 | 97 | 0 | · | · | ·
O=S(=O)(NC1CCCCC1N1CCC(O)CC1)c1ccccc1 (stereo not given) | 109 | 2 | 108 | 7 | 100 | 5 | · | · | ·
O=C(c1ccco1)N1CCN(C(=O)c2ccc(COc3ccc4c(c3)CCC4)o2)CC1 | -4.0*[inhibitor] | -9 | 0.0*[inhibitor] | 6 | 90 | -4 | 98 | -1 | 99
Cc1cc(Cl)ccc1NC(=S)NCc1ccccc1Cl | 109 | 0 | 128* | 40 | 97 | -1 | 103 | 2 | 101
Cc1cc2oc(=O)cc(CN3CCCc4ccccc43)c2cc1C | · | 228* | 105 | 1 | 215 | 8 | 92 | -13 | 100
CCC1CCc2c([nH]c3ccccc3c2=O)O1 (stereo not given) | 110 | 2 | 147* | -16 | 81 | -2 | 99 | 5 | 103

Bioassay records (PubChem)
